VDR inhibitor – vitamin D3 receptor (human) inhibition; P11473; VDR-SRC2-3 peptide fluorescence polarization, 2 h; Potency, µM, for inactives: max response, negative = inhibition, most hits filed as inhibitors; hit rate 0.93% among 400,000; AID 504847; further: potency means the concentration at half of the fitted maximal effect; on the % scale 0 is the no-effect control and ±100 the full control effect
Target sequence (P11473 whole entry, looked up): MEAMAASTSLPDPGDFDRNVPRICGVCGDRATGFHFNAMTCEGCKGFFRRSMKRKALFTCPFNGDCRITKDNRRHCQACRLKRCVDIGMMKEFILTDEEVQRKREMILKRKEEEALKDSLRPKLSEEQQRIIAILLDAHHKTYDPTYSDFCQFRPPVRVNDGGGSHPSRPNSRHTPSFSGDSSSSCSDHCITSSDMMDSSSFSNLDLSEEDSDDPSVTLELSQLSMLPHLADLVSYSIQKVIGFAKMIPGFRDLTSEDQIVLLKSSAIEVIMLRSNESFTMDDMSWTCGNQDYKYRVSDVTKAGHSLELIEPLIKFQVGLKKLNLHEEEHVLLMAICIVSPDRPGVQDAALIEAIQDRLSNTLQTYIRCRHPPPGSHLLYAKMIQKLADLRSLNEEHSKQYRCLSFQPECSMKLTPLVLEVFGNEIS
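Reagent solutions, kept cold and dark, are dispensed first; compounds are then pinned in at 23 nl, plates briefly spun, and incubated 2 h at ambient temperature. Inhibition of VDR–SRC2-3 peptide binding is read by fluorescence polarization.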
PLK1 PBD inh – inhibitors of human PLK1 polo-box domain binding. P53350. Plk1 PBD binding of FITC phosphopeptide, fluorescence polarization. Potency, µM, without a hit: max response, negative = inhibition, usual class: inhibitors. hit rate 2.8% among 360,000; further: potency means the concentration at half of the fitted maximal effect; series mostly up to about 57 µM; on the % scale 0 is the no-effect control and ±100 the full control effect; nearly all actives have a fitted effect of over 65% in size
TCR activator – T cell receptor activation; primary human leukocytes, anti-CD3, IL-2 HTRF, 48 h; Potency, µM (titrated, usually from 9.22 µM), inactives show at the highest dose activation of IL-2 secretion, usual class: activators; 330,000 tested, under 10 active; further: % of control where 0% means no effect
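1) Mix primary human leukocytes, a-CD3 beads and compound. 2) Incubate 48 hr. 3) Add HTRF IL-2 reagents (a-IL-2-K, a-IL-2-d2).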
FEN1 inh – inhibitors of human flap endonuclease 1; P39748; Recombinant FEN1 flap cleavage, fluorescence, 15 min; Potency, µM (titrated, usually from 114 µM), inactives show top-dose activity change, negative = inhibition, usual class: inhibitors; hit rate 0.35% among 390,000; further: potency means the concentration at half of the fitted maximal effect; on the % scale 0 is the no-effect control and ±100 the full control effect; nearly all actives have a fitted effect of over 65% in size
Target sequence (P39748 whole entry, looked up): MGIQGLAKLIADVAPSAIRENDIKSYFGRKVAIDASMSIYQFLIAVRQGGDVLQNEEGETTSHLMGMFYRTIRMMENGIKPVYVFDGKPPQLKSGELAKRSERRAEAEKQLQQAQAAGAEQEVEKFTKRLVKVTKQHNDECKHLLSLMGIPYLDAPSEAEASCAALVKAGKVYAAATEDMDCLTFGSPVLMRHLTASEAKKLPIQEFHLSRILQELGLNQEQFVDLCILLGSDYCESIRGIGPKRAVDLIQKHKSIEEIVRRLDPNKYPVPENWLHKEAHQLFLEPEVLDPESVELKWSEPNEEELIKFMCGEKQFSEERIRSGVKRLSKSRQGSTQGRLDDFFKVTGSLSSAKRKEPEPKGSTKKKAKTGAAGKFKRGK
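Nuclease activity of 10 nM FEN1 was measured after 15 min of room-temperature exposure to titrated compounds, by adding 50 nM flap substrate and reading plates at 0 and 15 min.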
WRN helicase inh – WRN helicase (human) inhibition | WRN helicase unwinding, fluorescent forked duplex, kinetic | Potency, µM (series often up to 114 µM), without a hit: at the highest dose activity change, negative = inhibition, most hits filed as inhibitors | hit rate 0.46% among 360,000 | AID 651768; further: potency means the concentration at half of the fitted maximal effect; on the % scale 0 is the no-effect control and ±100 the full control effect; nearly all actives have a fitted effect of over 55% in size
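Kinetic red-fluorescence monitoring (525/598 nm) tracks WRN helicase activity after 100 nM fluorophore-quencher forked duplex and 2 mM ATP are added to 20 nM enzyme pretreated 15 min at room temperature with compound.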
PI5P4K alpha inh – blocks human PI5P4K alpha kinase activity; P48426; PI5P4Kalpha enzyme, ADP-Glo luminescence, 60 min; hits give low values; max response, %; hit rate 1.2% among 330,000; AID 652105; active means max response of -50% or lower; inconclusive means between -30% and -50%; inactive means -30% or higher; further: value at the top dose of about 77 µM; on the % scale 0 is the no-effect control and ±100 the full control effect
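Luminescence from ADP-Glo served as readout of PI5P4Kalpha activity in a qHTS format. Reaction: enzyme, substrate, compound, ATP at 5 microM final, 60 min at RT.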
* marks the source's active call; other numbers are inactive results; ? = inconclusive; . = no result shown; [ ] = another dose, or the depositor's remark. Only some compounds are listed: those with a hit (about 3.7% of all), similar ones and a draw of the others. Unless noted, the call rests on the fitted dose curve; in most records, active means well fitted curve in the direction sought with a large enough effect; inconclusive means small, poorly fitted or top-dose-only effect, or another doubt; inactive means no such curve, though single readings can be large; an effect the other way counts as inactive or inconclusive.

SMILES | VDR inhibitor | PLK1 PBD inh | TCR activator | FEN1 inh | WRN helicase inh | PI5P4K alpha inh
C=C(C(=O)O)c1ccc2ccccc2c1 | . | . | . | -17.9% | . | .
CCSc1nnc2c(n1)OC(C)(C)Nc1ccccc1-2 | 9.4% | 3.7% | 10.5% | 17.7% | -20.2%[57.1 µM] | .
CO[C@H]1/C=C/O[C@@]2(C)Oc3c(C)c(O)c4c(O)c(c(/C=N\N5CCN(C6CCCC6)CC5)c(O)c4c3C2=O)NC(=O)/C(C)=C\C=C\[C@H](C)[C@H](O)[C@@H](C)[C@@H](O)[C@@H](C)[C@H](OC(C)=O)[C@@H]1C | 11.2µM* | . | . | . | . | .
S=c1[nH]nc(COc2ccccc2)n1/N=C/c1ccc(Cl)cc1 | ? | 26.7µM* | -5.0% | 3.9% | -7.0% | 0.2
COc1ccc(OC)c(-c2cc(C3CCN(c4ncccc4[N+](=O)[O-])CC3)[nH]n2)c1 | -4.3% | -0.4% | 4.2% | 1.2% | -24.1% | 12.8
CCCCN(CCC#N)c1ccc(/C=C/c2ccnc3ccccc23)cc1 | . | . | . | -9.7% | . | .
COCCNC(=O)C1Cc2cc(S(=O)(=O)N3CCCC3)ccc2N1C(C)=O (centres undefined) | -8.8% | -13.9% | 2.5% | 2.5% | -24.4% | -6.1
COc1cc(CCC(=O)NCc2ccc3c(c2)CCN3C(=O)c2cccc(C)c2)cc(OC)c1OC | 20.9% | . | . | 6.2% | . | .
CN(C)C(=O)c1ccc(N=Nc2c(O)c3ccccc3[nH]c2=O)cc1 | -7.0% | -11.1% | 2.9% | -24.1% | 1.4% | -75.9*
Cc1ccc(N=Nc2c(O)ccc3n[nH]nc23)cc1 | -8.5% | 0.2% | 8.1% | 0.4% | 1.1% | -59.9*
O=C1NN=C(CSc2n[nH]c(=S)s2)CS1 | -20.8% | ? | 3.8% | -2.9% | 12.8% | -55.4*
O=C(c1ccc2c(c1)OCCO2)N(Cc1cccnc1)c1nc2ccc(F)cc2s1 | -4.5% | . | . | 17.9% | . | .
COC(=O)[C@H](CCCN=C(N)N)NC(=O)CCCc1c(-c2ccccc2)[nH]c2c(F)cc(F)cc12 | 10.3% | . | . | . | . | .
Cc1ccc(Nc2nc(N)nc(N)c2S(=O)(=O)c2ccccc2)cc1 | 1.0% | . | . | -0.9% | . | .
CCN(CC)CCC(c1ccc(N(C)C)cc1)c1c(OC)cc(OC)c2c1OC(=O)CC2c1ccc(OC)cc1 (centres undefined) | 0.4% | . | . | 6.2% | . | .
COc1ccc(N2CCN(C(=O)CCNS(=O)(=O)c3ccccc3)CC2)cc1 | ? | 9.47µM* | -21.9% | 4.3% | -0.8%[57.1 µM] | ?
C=CCSc1nccc(=O)[nH]1 | ? | 13.4µM* | -2.8%[46.1 µM] | 10.3% | 5.0% | -18.3
Nc1cc(C(=O)O)c(N)c2c1C(=O)c1ccccc1C2=O | 8.91µM* | 18.9µM* | 4.0% | 35.5µM* | ? | -83.0*
CC1CCC(NC(=O)CCS(=O)(=O)c2ccc3c(c2)CC(C)N3C(=O)C2CC2)CC1 (centres undefined) | -9.1% | 29.9µM* | 8.5% | 0.7% | -1.3% | 3.8
Oc1ccc(/C=C/c2nc(-c3ccccc3O)n(-c3ccccc3)n2)c(O)c1 | -1.3% | . | . | -9.0% | . | .
Cc1noc(NS(=O)(=O)c2cccc3c(N(C)C)cccc23)c1C | 25.1µM* | . | . | . | . | .
CC(C)OCCCNC(=O)CCCn1c(SCC(N)=O)nc2c(sc3ccccc32)c1=O | -1.8% | . | . | 4.5% | . | .
Cc1cc[n+](Cc2ccc([N+](=O)[O-])cc2)cc1 | 9.0% | -3.6% | -7.6% | -9.2% | -3.2% | 3.0
Cc1cc(C)c(OCC(O)CNC(C)(C)C)c(C)c1 (centres undefined) | -22.6% | 23.8µM* | -10.0% | 20.1% | 2.0% | 0.1
CCc1cccc(NC(=O)CCc2c(C)nc3c(c2C)c(=O)n(C)c(=O)n3C)c1 | -3.1% | . | . | 10.6% | . | .
SMILES | VDR inhibitor | PLK1 PBD inh | TCR activator | FEN1 inh | WRN helicase inh | PI5P4K alpha inh
COc1ccc(NC(=O)Nc2sc(NS(=O)(=O)c3ccccc3)nc2C)cc1 | 32.6% | ? | 7.2% | 4.3% | -6.6% | -6.6
CCOC(=O)C(NC(=O)c1cccc(Cl)c1)(Nc1sc2c(c1C(N)=O)CCC2)C(F)(F)F (centres undefined) | -17.5% | 26.7µM* | -2.2%[46.1 µM] | -1.0% | 4.9% | -13.0
Cc1ccccc1-c1cc(C(=O)N2CCCC2)c2ccccc2n1 | ? | -25.4% | 3.1% | 1.1% | -21.9% | -57.8*
COc1ccc(Br)cc1/C=N/N1C(=O)CSC1=S | 5.1% | -24.1% | -1.2% | -17.1% | -17.4% | ?
COc1cc2nc(C3CCC3)n(NC(=O)C3CCC3)c(=O)c2cc1OC | -12.6% | 23.8µM* | . | 5.1% | 6.4% | -8.2
CCC1Sc2ccc(S(=O)(=O)N3CCN(c4ccccc4)CC3)cc2NC1=O (centres undefined) | ? | 3.36µM* | -0.6% | ? | -9.3% | ?
CCC1CCCCN1C(=O)c1ccc2c(c1)N(Cc1cccc(Cl)c1)C(=O)c1ccccc1S2(=O)=O (centres undefined) | 7.8% | . | . | -2.1% | . | .
Cc1sc(NC(=O)CCC(=O)O)c(C(N)=O)c1-c1ccccc1 | ? | 13.4µM* | -14.0%[46.1 µM] | 7.1% | -15.5% | -28.1
N#CC1=C2SCN(Cc3ccco3)CN2C(=O)CC1c1c(F)cccc1Cl (centres undefined) | ? | 26.7µM* | 4.2% | ? | -6.8% | -50.3*
CC(C)(C)n1ncc2c(=O)n(Cc3ccc(Cl)c(OC(F)(F)F)c3)cnc21 | . | . | . | -31.7% | . | .
Cn1cc(C=C2C(=O)CC(C)(C)CC2=O)c2ccccc21 | -18.2% | 26.7µM* | -0.8%[46.1 µM] | 4.2% | -17.1% | -6.4
COc1ccc2nc(SCC(=O)Nc3cc(OC)c(OC)cc3C(=O)O)c(C)cc2c1 | -11.5% | 29.9µM* | 5.5% | -10.9% | -12.8% | -1.6
FC(F)(F)c1nnc(-c2ccccc2)nc1Sc1ccccc1 | -17.4% | -20.3% | 6.9% | -9.0% | -12.2% | 22.0
Oc1c(C(c2ccc(Cl)cc2)N2CCCC2)sc2nc(-c3ccco3)nn12 (centres undefined) | 2.2% | . | . | -12.2% | . | .
Cc1sc(NC(=O)Nc2ccccc2)c(C(N)=O)c1C | 89.1µM* | -30.0% | -2.5% | 13.7% | -5.3% | -25.6
CC(=O)C1=C(C)OC2(O)c3ccccc3C(=O)C12O (centres undefined) | 1.58µM* | -12.1% | 11.8% | 0.2% | 37.0% | -3.2
COc1ccc(NC(=O)CCCN2C(=O)CCn3nc(-c4cn(C)c5ccccc45)cc32)cc1 | 17.9% | . | . | 14.0% | . | .
O=C(O)C1=CC[C@@H](c2ccc(Cl)cc2)N(S(=O)(=O)c2ccc(Cl)cc2)[C@H]1c1ccc(Br)cc1 | -28.4% | 26.7µM* | 0.6% | -1.6% | -15.5% | -28.3
N#C/C(=C\c1ccc(OCc2ccc(Br)cc2)cc1)C(=O)Nc1cccc(C(=O)O)c1 | ? | 21.2µM* | 2.5% | ? | -23.9%[11.6 µM] | -15.4

Screens as filed in PubChem BioAssay.
